Compound activity deposited in PubChem by several laboratories.
Bim-Mcl-1 = inhibitors of Bim peptide binding to Mcl-1, primary screen, biochemical, bead-based flow cytometry, multiplex; Induced myeloid leukemia cell differentiation protein Mcl-1 (Homo sapiens), Q07820; Bim peptide-Mcl-1 binding; inhibition, % at 10 µM; hit rate 0.1% among 190,000; in the data active means inhibition above about 40%
Target sequence (Q07820 whole entry, looked up): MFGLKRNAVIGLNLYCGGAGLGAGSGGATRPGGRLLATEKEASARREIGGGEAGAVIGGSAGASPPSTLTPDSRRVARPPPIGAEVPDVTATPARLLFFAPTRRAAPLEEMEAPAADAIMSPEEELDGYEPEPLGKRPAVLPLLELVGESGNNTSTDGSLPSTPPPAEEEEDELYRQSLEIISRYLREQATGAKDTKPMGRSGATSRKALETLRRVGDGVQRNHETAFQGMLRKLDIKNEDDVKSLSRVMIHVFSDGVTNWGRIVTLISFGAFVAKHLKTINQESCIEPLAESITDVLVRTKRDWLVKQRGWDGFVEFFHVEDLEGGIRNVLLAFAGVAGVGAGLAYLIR
Mcl1 Noxa PPI = Mcl-1/Noxa binding inhibitors, primary screen, biochemical, TR-FRET, 1536-well | Induced myeloid leukemia cell differentiation protein Mcl-1 (Homo sapiens), Q07820 | AID 1022, 2008 | hit rate 1.5% among 220,000 | inhibition, % at 21.7 µM | TR-FRET Mcl-1/Noxa peptide binding, 2 h;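 active means compounds that cut the protein-peptide binding signal by more than 50% relative to plate controls in a single-dose test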;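 further: His-tagged Mcl-1 with rhodamine Noxa BH3 peptide and terbium anti-His antibody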
Arbovirus inh = antivirals against arbovirus infection, primary screen, cell-based, full library, 10K replicate subset | AID 1251, 2008 | inhibition, % at 10 µM | arbovirus infection cell-based antiviral screen | hit rate 0.37% among 200,000; in the data active means inhibition above about 30%
Mcl1 Bid PPI = Mcl-1/Bid binding inhibitors, primary screen, biochemical, TR-FRET, 1536-well | TR-FRET Mcl-1/Bid-Dy647 peptide binding | inhibition, % at 21.7 µM | AID 1021, 2008 | Induced myeloid leukemia cell differentiation protein Mcl-1 (Homo sapiens), Q07820 | hit rate 0.97% among 220,000;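 active means compounds that cut the binding signal by more than half at the single screening dose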;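 further: His-tagged Mcl-1 with europium anti-His antibody binding Bid BH3 peptide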
14-3-3 Bad PPI = inhibitors of 14-3-3 zeta/Bad binding, primary screen, biochemical, TR-FRET, bovine 14-3-3 zeta; inhibition, % at 21.7 µM; AID 781, 2007; hit rate 0.71% among 220,000; TR-FRET 14-3-3zeta/Dy647-pBad peptide displacement, 1 h;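 active means inhibition above about 70%, limit read from the data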
Target sequence (P63103 whole entry, looked up): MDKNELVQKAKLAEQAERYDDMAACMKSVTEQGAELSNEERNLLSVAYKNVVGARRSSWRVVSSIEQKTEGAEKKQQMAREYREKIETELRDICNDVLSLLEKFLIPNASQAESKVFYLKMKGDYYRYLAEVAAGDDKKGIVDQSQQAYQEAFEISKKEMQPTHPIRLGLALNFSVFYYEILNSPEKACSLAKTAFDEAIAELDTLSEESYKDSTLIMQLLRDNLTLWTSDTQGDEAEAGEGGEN
Numbers stand for hits; - = inactive; . = no result given; [ ] = dose if it differs, or a comment. Rows were chosen to be rich in hits. Some 3% of all compounds tested hit in one or more screens of this group.

SMILES | Bim-Mcl-1 | Mcl1 Noxa PPI | Arbovirus inh | Mcl1 Bid PPI | 14-3-3 Bad PPI
COc1ccc(Cl)cc1Nc1nc(-c2sc(NC(=O)c3ccco3)nc2C)cs1 | - | - | - | - | -
CCOC(=O)c1cccc(NC(=O)/C=C/c2cccc([N+](=O)[O-])c2)c1 | - | - | - | - | -
COC(=O)c1ccc(Oc2coc3cc(OCc4ccc([N+](=O)[O-])cc4)ccc3c2=O)cc1 | - | 55 | - | 94 | -
Cc1cc(-c2csc(NCc3ccccc3)n2)c(C)n1C | - | 69 | - | - | 98
C#CCOCCOCCOCCNc1nc(N2CCN(C(=O)C(Cc3ccc(O)cc3)n3cc(C(N)CC(C)C)nn3)CC2)nc(N2CCN(C(=O)C(Cc3cc4ccccc4[nH]3)n3cc(C(N)Cc4ccc(O)cc4)nn3)CC2)n1 (centres undefined) | - | - | - | 96 | -
CC12CN3CC(C)(CN(C1)C3c1ccccc1Cl)C2O (centres undefined) | - | 88 | - | - | -
O=C1COc2ccc(C(=O)c3ccccc3C(=O)NCc3ccco3)cc2N1 | - | - | - | - | -
CN(C)S(=O)(=O)c1ccc(C(=O)OCC(=O)NCc2ccco2)cc1 | - | - | - | - | -
CC(Cc1cccnc1)NC(=O)c1ccccc1OC1CCN(S(C)(=O)=O)CC1 (centres undefined) | - | - | - | - | -
NS(=O)(=O)c1ccc(N/C=C\C(=O)c2ccc3ccccc3c2)cc1 | - | - | - | 54.4 | -
COc1cc(CN2CCSCC2)cc(OC)c1OC | - | - | - | - | -
O=C(CN1C(=O)NC(c2ccccc2)(c2ccccc2)C1=O)Nc1ccc2[nH]c(=O)[nH]c2c1 | . | 64.5 | . | - | -
COc1cc(-c2nc(-c3ccc(NC(=O)c4ccc(Br)o4)cc3)no2)cc(OC)c1OC | - | - | - | 68 | -
COc1cccc(/C=N/NC(=O)COc2cccc3cccnc23)c1O | - | - | - | - | -
COc1ccccc1N1CCN(Cc2cccs2)CC1 | - | - | - | - | .
CSc1nc2ccc(NS(=O)(=O)c3ccc4c(c3)OCCO4)cc2s1 | - | - | 31.9 | - | -
O=C(/C(=N/N=C/c1ccc(O)c(O)c1O)c1ccccc1)c1ccccc1 | - | 51.8 | - | - | -
N=C1/C(=C\c2ccc(-c3cc(Cl)cc(Cl)c3)o2)C(=O)N=C2SC=C(c3ccccc3)N12 | - | - | - | - | -
CCOC(=O)/C=C/C(=O)Nc1cccc([N+](=O)[O-])c1 | - | 66 | - | - | -
O=C(NNC(=O)c1ccccc1Cl)c1ccccc1Cl | . | - | . | 95.4 | -
Cc1ccc(C(C[N+](=O)[O-])Sc2ccc(N)cc2)cc1 (centres undefined) | . | - | . | - | -
Cc1ccc(NC(=O)CN2CCc3ccccc3C2)cc1S(=O)(=O)N(C)C | - | - | - | - | -
O=[N+]([O-])/C(C(Cl)=C(Cl)Cl)=C(\Nc1ccc(F)cc1)n1cncn1 | - | - | - | 73 | -
Cc1nc2c(c(=O)n1CCC1=CCCCC1)c1nc3ccccc3nc1n2/N=C/c1ccccc1 | - | - | - | - | -
Cc1cc(=O)oc2cc(OCc3ccc(C(=O)N4CCN(c5ccc([N+](=O)[O-])cc5)CC4)cc3)ccc12 | - | - | - | - | -
SMILES | Bim-Mcl-1 | Mcl1 Noxa PPI | Arbovirus inh | Mcl1 Bid PPI | 14-3-3 Bad PPI
COc1ccc(NS(=O)(=O)c2cc([N+](=O)[O-])ccc2N/N=C\c2c(C)[nH]c3ccccc23)cc1 | - | - | - | - | -
O=C(COC(=O)c1ccc(Cl)nc1)Nc1ccc2c(c1)OCO2 | - | - | - | - | -
CCC1(C)Cc2ccccc2/C(=C/C(=O)N2CCCCC2)N1 (centres undefined) | - | - | - | - | 77.0
COc1ccc(S(=O)(=O)Nc2cc3c(cc2C(C)=O)OCO3)cc1 | - | - | - | - | -
COC(=O)c1ccccc1NC(=O)CN1CCC(n2nnc3cc(F)ccc32)CC1 | - | - | 40 | - | -
Nc1c(Cl)nc(-c2ccccc2)nc1Cl | - | - | - | - | -
Cc1ccc2c(c1)/C(=C/c1ccco1)C(=O)N2 | - | - | - | - | -
Cc1oc(-c2ccc(Cl)cc2)cc1-c1nn2c(-c3ccoc3C)nnc2s1 | - | 88.5 | - | 54.9 | -
CN(C)c1ccc(NC(=O)c2sc(SCC(=O)Nc3nccs3)nc2N)cc1 | - | 66 | - | - | -
COc1ccc(C(=O)N2CCN(Cc3cc(OC)c(O)c(OC)c3)CC2)cc1OC | - | - | - | 58 | -
Cc1cc(C(=O)O)ccc1-c1ccc(/C=C2\NC(=O)N(Cc3ccc(F)cc3)C2=O)o1 | . | - | . | - | -
CCn1c(-c2cc(Cl)ccc2OC)n[nH]c1=S | - | 59 | - | - | -
O=C(Nc1cccnc1)c1cccc(-c2cc3ccccc3oc2=O)c1 | - | - | - | 57 | 78
Cc1ccc(-c2csc(NC(=O)/C=C/c3ccco3)c2C(=O)O)cc1 | - | - | 71 | - | -
Cc1ccccc1-c1ccc(Nc2ccc(N3CCOCC3)cc2)nn1 | - | 69 | - | - | -
N/C(CS(=O)(=O)c1ccc(F)cc1)=N\O | . | - | . | 78 | -
CNc1sc(C(=O)c2ccccc2F)c(N)c1-c1nc2ccccc2s1 | - | 85.9 | - | - | -
O=C(Nc1cccc(S(=O)(=O)NC2=NCCCCC2)c1)c1cccnc1Cl | . | - | . | - | -
Cc1ccc(Nc2cc(C)c3c(O)cccc3n2)cc1C | . | 54 | . | - | -
COc1cc(C(=O)Nc2nc(C)cc(C)n2)cc(OC)c1OC | . | - | . | - | -
COc1ccc(Oc2nnc(-c3ccc(C)cc3)c3ccccc23)cc1 | - | - | - | - | 88.6
COC(=O)Cn1c(=O)c2c(n(Cc3ccccc3)c1=O)N/C(=C/c1ccc(Br)cc1)C2=O | . | 54 | . | - | -
Oc1c(C(c2cccs2)N2CCN(c3ccccc3)CC2)ccc2cccnc12 (centres undefined) | - | 85 | - | 65 | -
CC(C)OC(=O)Cn1cc(C#N)c2ccccc21 | - | - | - | - | -
COc1ccc(C(=O)/C=C/C(=O)N(CC(=O)NC2CCCCC2)Cc2ccccc2)c(O)c1 | - | - | - | - | -
c1ccc(Cn2nnc3c(NCc4ccc5c(c4)OCO5)ncnc32)cc1 | . | - | . | 52.2 | -
COc1ccc(-c2cnnc(N/N=C/c3ccc(O)cc3)n2)cc1 | - | 88 | - | - | -
COC(=O)/C=C/c1sc2nc(C)cc(C)c2c1N=CN(C)C | - | - | 44.5 | - | -
